Publication PMC5540273 (PLoS ONE, 2017)
Where two headings read alike, the source gives them in different places.

Legend:
PRKD3 = conditions: concentration: 1 μM, replicates: in singlicate; n = 1
PRKG1 = conditions: n = 1
PRKG2 = conditions: concentration: 1 μM, replicates: in singlicate; n = 1
PRKR = test system: T1, PRKR; conditions: concentration: 1 μM, replicates: in singlicate; n = 1
T1 construct: gene EIF2AK2

PRKX = conditions: n = 1
PRP4 = conditions: concentration: 1 μM, replicates: in singlicate; n = 1
PYK2 = test system: T2, PYK2; conditions: concentration: 1 μM, replicates: in singlicate; n = 1
T2 construct: gene PTK2B

QSK = conditions: concentration: 1 μM, replicates: in singlicate; n = 1
RAF1 = conditions: concentration: 1 μM, replicates: in singlicate; n = 1
RET = conditions: concentration: 1 μM, replicates: in singlicate; n = 1
[1] = concentration: 1 μM, replicates: in singlicate
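Also: KINOMEscan kinase panel screen.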

Row | SMILES | %Inh (PRKD3) [%] | %Inh (PRKG1; [1]) [%] | %Inh (PRKG2) [%] | %Inh (PRKR) [%] | %Inh (PRKX; [1]) [%] | %Inh (PRP4) [%] | %Inh (PYK2) [%] | %Inh (QSK) [%] | %Inh (RAF1) [%] | %Inh (RET) [%] | %Inh (PRKG1; 1 µM) [%] | %Inh (PRKX; 1 µM) [%]
1 | COc1cccc(NC(=O)NC2CCN(c3ccnc(Nc4cc(OC)c(OC)c(OC)c4)n3)C2)c1 (stereo not drawn) [GSK1379763] | 0 | 0 | 0 | 6 | 28 | 26 | 4 | 0 | 7 | 16 | – | –
2 | Cc1ccc(F)c(C(=O)Nc2cccc(-c3nn4ccccc4c3-c3ccnc(Nc4cccc(F)c4)n3)c2)c1F [GSK361061] | 32 | 18 | 0 | 0 | 12 | 15 | 0 | 17 | 87 | 96.3 | – | –
3 | COCCOCCOc1cc2ncc3c4ccc(C#N)cc4[nH]c3c2cc1OC | 0 | 0 | 17 | 41 | 0 | 19 | 6 | 67 | 0 | 45 | – | –
4 | COc1cc(Nc2nccc(N3CCC(NC(=O)c4cc5ccccc5s4)C3)n2)cc(OC)c1OC (stereo not drawn) [GSK1379760] | 0 | 9 | 7 | 8 | 24 | 48 | 0 | 100 | 15 | 21 | – | –
5 | COc1ccc(-c2coc3ccc(-c4nnc(SCc5ccc(OC)c(C(F)(F)F)c5)o4)cc23)cc1 | 0 | 6 | 14 | 0 | 0 | 15 | 0 | 0 | 12 | 0 | – | –
6 | CCn1c(-c2nonc2N)nc2c(C#CC(C)(C)O)nc(OC[C@H](N)c3ccccc3)cc21 [GSK943949] | 22 | 60 | 92.6 | 0 | 92.1 | 10 | 7 | 0 | 11 | 10 | – | –
7 | O=C(Nc1n[nH]c2cc(-c3ccoc3)ccc12)C1CC1 [SB-738481] | 0 | 0 | 14 | 0 | 0 | 0 | 9 | 11 | 0 | 0 | – | –
8 | Cn1cc(-c2[nH]c3cc(NC(=O)[C@H](N)C4CCCCC4)cc4c3c2C=NNC4=O)cn1 | 0 | 56 | 96.2 | 67 | 89 | 68 | 3 | 95.8 | 0 | 100 | – | –
9 | Cc1cccc(NC(=O)Nc2ccc(Oc3ncnc4ccn(C)c34)cc2)c1 | 0 | 100 | 0 | 0 | 0 | 0 | 0 | 0 | 0 | 94 | – | –
10 | COc1cccc(C2=C(Nc3ccc(Cl)c(C(=O)O)c3)C(=O)NC2=O)c1 [SB-390769] | 0 | 0 | 41 | 9 | 0 | 31 | 0 | 100 | 14 | 11 | – | –
11 | CN1CCN(CCCNc2nccc(-c3c(-c4ccc(F)cc4)nn4cc(C(F)(F)F)ccc34)n2)CC1 [GW621581] | 62 | 10 | 0 | 0 | 13 | 25 | 0 | 0 | 8 | 0 | – | –
12 | O=C(Nc1cccc(Oc2ccc3nc(NC(=O)C4CC4)cn3n2)c1)c1ccccc1C(F)(F)F | 0 | 0 | 0 | 8 | 5 | 5 | 6 | 0 | 76 | 99.9 | – | –
13 | Clc1ccc(-c2nn3ncccc3c2-c2ccnc(Nc3ccc4c(c3)OCCO4)n2)cc1 [GW829116] | 3 | 0 | 0 | 0 | 0 | 0 | 24 | 0 | 16 | 24 | – | –
14 | O=C(Nc1cccc(-c2nn3ccccc3c2-c2ccnc(Nc3cccc(C(F)(F)F)c3)n2)c1)c1c(F)cccc1F [GSK292658] | 29 | 3 | 0 | 0 | 8 | 5 | 0 | 2 | 72 | 73 | – | –
15 | CCS(=O)(=O)c1ccc(OC)c(Nc2nccc(-c3c(-c4cccc(NC(=O)c5c(F)cccc5F)c4)nn4ncccc34)n2)c1 [GSK326180] | 12 | 6 | 3 | 0 | 18 | 20 | 12 | 7 | 93.2 | 20 | – | –
16 | COC(=O)Nc1nc2cc(Oc3ccc(NC(=O)Nc4cc(C(F)(F)F)ccc4F)cn3)ccc2[nH]1.Cl.Cl [GW681170] | 13 | 9 | 22 | 0 | 0 | 22 | 16 | 0 | 90.3 | 99.9 | – | –
17 | Cc1ccc(S(=O)(=O)Nc2ccc(Nc3nccc(Nc4cccc5[nH]ncc45)n3)cc2)cc1 [GSK581271] | 0 | 0 | 5 | 0 | 6 | 53 | 12 | 6 | 10 | 8 | – | –
18 | Cl.c1ccc(-c2ccc3c(Nc4ccc5[nH]ccc5c4)ccnc3c2)nc1 [GW440138] | 5 | 0 | 0 | 0 | 3 | 77 | 0 | 0 | 40 | 96.9 | – | –
19 | Oc1cc(Nc2ccnc3cc(I)ccc23)ccc1F [GW552771] | 40 | 0 | 0 | 0 | 0 | 18 | 25 | 69 | 49 | 85 | – | –
20 | CCc1ccc(-c2ccc3c(c2)-c2c(cnn2C)S(=O)(=O)N3C)cc1 | 0 | 0 | 0 | 6 | 16 | 10 | 0 | 0 | 19 | 5 | – | –
21 | Cc1ccc(C(=O)Nc2ccc(Nc3ccnc4cc(-c5nccs5)ccc34)cc2O)cc1.Cl [GW494702] | 0 | 0 | 0 | 0 | 11 | 46 | 0 | 0 | 19 | 59 | – | –
22 | COc1ccc(CNC(=O)NC2CCN(c3ccnc(Nc4ccc(F)cc4)n3)CC2)cc1 [GSK1379788] | 0 | 0 | 0 | 0 | 5 | 46 | 0 | 0 | 7 | 0 | – | –
23 | CNC(=O)c1ccccc1Nc1nc(Nc2ccc(N3CCOCC3)cc2)ncc1Cl.Cl [GSK1576028] | 81 | 74 | 88 | 72 | 17 | 77 | 99.7 | 18 | 0 | 100 | – | –

Row | SMILES | %Inh (PRKD3) [%] | %Inh (PRKG1; [1]) [%] | %Inh (PRKG2) [%] | %Inh (PRKR) [%] | %Inh (PRKX; [1]) [%] | %Inh (PRP4) [%] | %Inh (PYK2) [%] | %Inh (QSK) [%] | %Inh (RAF1) [%] | %Inh (RET) [%] | %Inh (PRKG1; 1 µM) [%] | %Inh (PRKX; 1 µM) [%]
24 | CCn1c(-c2nonc2N)nc2c(C#CC(C)(C)O)ncc(OCCCCN)c21.O=C(O)C(F)(F)F.O=C(O)C(F)(F)F [GSK507274] | 0 | – | 96 | 0 | – | 2 | 0 | 5 | 13 | 1 | 64 | 94.1
25 | COc1cc(Nc2nccc(-c3c(-c4cccc(NC(=O)c5c(F)cccc5F)c4)nn4ncccc34)n2)cc(OC)c1OC [GSK327238] | 0 | 24 | 15 | 22 | 0 | 0 | 72 | 17 | 97.2 | 99.7 | – | –
26 | Cl.NC(=O)c1cccc(Nc2nccc(Nc3ccc(Oc4c(Cl)cccc4Cl)c(Cl)c3)n2)c1 [GW659009] | 21 | 0 | 0 | 0 | 0 | 20 | 0 | 0 | 88 | 0 | – | –
27 | COc1cc(Nc2ncc3c(C)nc(-c4cc5ccccc5[nH]4)n3n2)cc(OC)c1OC [GW869516] | 0 | 0 | 0 | 35 | 0 | 0 | 36 | 0 | 18 | 45 | – | –
28 | Cn1cc(-c2ccc3c(c2)CCN3C(=O)Cc2cccc(Cl)c2)c2c(N)ncnc21 [GSK2606590] | 9 | 14 | 0 | 14 | 21 | 2 | 4 | 23 | 1 | 27 | – | –
29 | COc1cc(Nc2nccc(-c3c(-c4cccc(NC(=O)c5c(F)cccc5F)c4)nn4ccccc34)n2)cc(OC)c1OC [GSK323521] | 42 | 31 | 0 | 15 | 22 | 1 | 2 | 3 | 16 | 29 | – | –
30 | CN(C)Cc1ccc(-c2ccc3c(Nc4ccc(Oc5ccccn5)cc4)ccnc3c2)o1 [GW567148] | 0 | 0 | 0 | 0 | 22 | 4 | 0 | 0 | 0 | 1 | – | –
31 | Nc1ncc(-c2ccc3nccc(-c4ccncc4)c3c2)cc1S(=O)(=O)N1CCOCC1 [GSK1627798] | 0 | 0 | 0 | 14 | 11 | 3 | 21 | 0 | 0 | 0 | – | –
32 | O=C(NC1CCN(c2ccnc(Nc3ccc(F)cc3)n2)C1)c1cc2ccccc2s1 (stereo not drawn) [GSK1379716] | 9 | 7 | 0 | 0 | 4 | 45 | 15 | 10 | 17 | 10 | – | –
33 | COc1cccc(-c2ccc3c(NC(=O)C4CC4)n[nH]c3n2)c1 [SB-710903] | 0 | 0 | 0 | 0 | 0 | 70 | 6 | 0 | 12 | 6 | – | –
34 | CN1CCN(Cc2cccc(-c3ccc4c(Nc5ccc(Oc6ccccc6)cc5)ccnc4c3)c2)CC1 [GW578342] | 0 | 0 | 0 | 0 | 6 | 27 | 0 | 9 | 0 | 48 | – | –
35 | Fc1ccc(-c2ncn(C3CCNCC3)c2-c2ccnc(Oc3ccc(-c4ccccc4)cc3)n2)cc1 [SB-245391] | 0 | 6 | 26 | 25 | 0 | 0 | 80 | 7 | 0 | 3 | – | –
36 | CSc1cccc2c(-c3ccncn3)c(-c3ccc(F)cc3)nn12 [GW514786] | 100 | 17 | 0 | 0 | 16 | 19 | 0 | 14 | 4 | 29 | – | –
37 | Cc1ccc(C)c(NC(=O)NC2CCN(c3ccnc(Nc4ccc(F)cc4)n3)C2)c1 (stereo not drawn) [GSK1379720] | 0 | 0 | 0 | 0 | 4 | 51 | 19 | 13 | 14 | 0 | – | –
38 | c1ccc(-c2cnc3nccnn23)cc1 [AH20685] | 0 | 14 | 0 | 0 | 6 | 6 | 0 | 0 | 7 | 0 | – | –
39 | O=c1[nH]cc(-c2ccc(N3CCOCC3)cc2)c2sc(-c3cn[nH]c3)cc12 [GSK2276055] | 4 | 0 | 10 | 34 | 10 | 0 | 0 | 11 | 0 | 3 | – | –
40 | O=C(Nc1cccc(-c2nn3ccccc3c2-c2ccnc(Nc3cccc(F)c3)n2)c1)c1c(F)ccc(F)c1Cl [GSK357952] | 39 | 1 | 1 | 0 | 22 | 8 | 0 | 5 | 79 | 84 | – | –
41 | CC(=O)N1CCN(c2ccc(Nc3nccc(-c4sc(C(C)C)nc4-c4cccc(NS(=O)(=O)c5cccc(Cl)c5)c4)n3)cn2)CC1 [GSK1660437] | 100 | 25 | 0 | 0 | 5 | 2 | 0 | 10 | 86 | 54 | – | –
42 | CC(C)(C)c1ccc2nccc(Nc3cccc(O)c3)c2c1 [GW856795] | 77 | 1 | 4 | 0 | 0 | 27 | 0 | 0 | 0 | 94.7 | – | –
43 | CC(C)c1nc(-c2cccc(NS(=O)(=O)c3c(F)cccc3F)c2F)c(-c2ccnc(Nc3ccc(N4CCOCC4)nc3)n2)s1 [GSK2008607] | 100 | 0 | 0 | 29 | 0 | 0 | 3 | 90.5 | 100 | 99.7 | – | –
44 | COc1ccc(Nc2nccc(NCCNC(=O)c3cc4ccccc4s3)n2)cc1 [GSK1379896] | 0 | 0 | 0 | 0 | 16 | 17 | 0 | 2 | 9 | 25 | – | –
45 | CN(C)S(=O)(=O)c1cc(-c2ccc3nccc(-c4cccc(S(N)(=O)=O)c4)c3c2)cnc1N [GSK1669921] | 100 | 34 | 76 | 0 | 27 | 0 | 6 | 7 | 9 | 58 | – | –
